Rows were chosen to be rich in hits. Some 5.7% of all compounds tested hit in one or more screens of this group.
D3 ag – activates the human D3 dopamine receptor; P35462; 0.58% of 410,000 active; max activation, %; D3R DiscoveRx beta-arrestin cells, luminescence, 90 min; AID 652048; in the data active means max activation above about 30%; further: 0% is about no effect
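Agonist mode: compounds and dopamine controls were applied to plated cells for 90 min at 37 degrees C after an overnight attachment at 1500 cells/well. Luminescent read-out followed 30 - 60 minutes at room temperature with DiscoveRx detection reagent.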
GLP1R ag – agonists of human GLP-1 receptor; AID 624172; P43220; Potency, µM (series often up to 45.6 µM), for the others: at the top dose activation, hits mostly activators; 0.007% of 380,000 active; HEK293 GLP-1R CRE-luciferase, luminescence, 4-6 h; cells express a hypersensitive GLP-1R form; further: potency means the concentration at half of the fitted maximal effect; % of control where 0% means no effect
Target sequence (P43220 whole entry, looked up): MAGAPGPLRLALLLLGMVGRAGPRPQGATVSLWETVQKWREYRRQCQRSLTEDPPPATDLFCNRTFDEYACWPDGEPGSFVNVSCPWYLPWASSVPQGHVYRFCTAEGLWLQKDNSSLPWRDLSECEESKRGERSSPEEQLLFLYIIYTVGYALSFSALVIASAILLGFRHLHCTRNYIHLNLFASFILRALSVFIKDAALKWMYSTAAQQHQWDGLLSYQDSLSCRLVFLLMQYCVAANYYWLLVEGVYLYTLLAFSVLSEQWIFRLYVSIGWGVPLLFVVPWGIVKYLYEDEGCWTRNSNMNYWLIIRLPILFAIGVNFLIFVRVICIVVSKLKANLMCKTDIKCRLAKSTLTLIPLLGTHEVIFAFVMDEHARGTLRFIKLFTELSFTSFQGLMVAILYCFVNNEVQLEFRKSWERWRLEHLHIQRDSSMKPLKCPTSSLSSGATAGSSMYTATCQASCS
D3 antag – D3 dopamine receptor (human) antagonism; P35462; D3R cells, DiscoveRx beta-arrestin luminescence, antagonist mode; active compounds read low; max response, negative = inhibition, %; 2.5% of 360,000 active; AID 652054; in the data active means max response below about -50%; inconclusive means no clear call, values can overlap the other calls; further: on the % scale 0 is the no-effect control and ±100 the full control effect
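Cells expressing the human receptor were seeded at 1500 cells/well, incubated overnight at 37 degrees C in 5% CO2, then exposed to library compounds with dopamine controls for 90 minutes at 37 degrees C before luminescent detection.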
ClpP mod – qHTS Assay for Activators of ClpP; ATP-dependent Clp protease proteolytic subunit (Bacillus subtilis (strain 168)), P80244; 1.9% of 340,000 active; AID 651965, 2013; purified B. subtilis ClpP, FRET peptide cleavage, 20 min; Potency, µM (highest dose often 57.5 µM), for inactives: at the top dose activity change, negative = active; active means well fitted falling curve with a large enough effect; inconclusive means small, poorly fitted or top-dose-only effect; inactive means no such curve, though single readings can be large or run the other way; further: potency means the concentration at half of the fitted maximal effect; the source files actives as falling curves though it sought activators and does not explain the sign; nearly all actives have a fitted effect of over 65% in size
Target sequence (P80244 whole entry, looked up): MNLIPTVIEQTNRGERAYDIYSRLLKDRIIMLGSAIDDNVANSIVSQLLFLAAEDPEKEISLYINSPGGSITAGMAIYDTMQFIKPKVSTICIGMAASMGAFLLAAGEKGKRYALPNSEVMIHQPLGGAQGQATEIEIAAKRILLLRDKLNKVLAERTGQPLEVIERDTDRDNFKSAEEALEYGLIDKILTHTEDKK
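Buffer: 100 mM Tris/HCl pH8, 100 mM KCl, 0.05% low protease BSA, 2.5% glycerol, 0.01% Tween-20. ClpP 10 microg/mL final; 20 min RT; delta FRET normalized to ADEP and DMSO controls.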
GLP1R inv ag – GLP-1 receptor (human) inverse agonism. P43220. HEK293 GLP-1R CRE-luciferase, luminescence, 24 h; GLP-1R form is constitutively active. Potency, µM (series often up to 38.3 µM), inactives show top-dose activity change, negative = inhibition, usual class: inhibitors. 1.6% of 410,000 active; further: potency means the concentration at half of the fitted maximal effect; on the % scale 0 is the no-effect control and ±100 the full control effect; nearly all actives have a fitted effect of over 55% in size
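Constitutively active GLP-1R drives a cAMP-responsive luciferase in stably transfected HEK293 cells; test compounds are added after overnight (12 h) attachment and left 24 hr, and signal loss in luminescence marks inhibition.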
HEK293 tox – cytotoxic in the GLP-1 receptor inverse agonist counter-screen | HEK293 cAMP-luciferase reporter cells, luminescence, 24 h | 0.13% of 410,000 active | Potency, µM (highest dose often 38.3 µM), for inactives: at the highest dose activity change, negative = inhibition, hits mostly inhibitors;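 further: loss of luciferase light is scored as toxicity; potency means the concentration at half of the fitted maximal effect; on the % scale 0 is the no-effect control and ±100 the full control effect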
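Quantitative HTS format, 1536 wells, 200 cells/uL seeded. Compounds: 23 nL, 24 h, 37 °C. Detection: luciferase reagent, luminescence at 12 min RT; decreased signal taken as cytotoxic.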
Starred values were filed as active, the others as inactive; u = inconclusive; x = not tested or not shown; [ ] = dose if it differs, or a comment. Unless noted, the call rests on the fitted dose curve; in most records, active means well fitted curve in the direction sought with a large enough effect; inconclusive means small, poorly fitted or top-dose-only effect, or another doubt; inactive means no such curve, though single readings can be large; an effect the other way counts as inactive or inconclusive.

SMILES | D3 ag | GLP1R ag | D3 antag | ClpP mod | GLP1R inv ag | HEK293 tox
CCOC(=O)c1c(NC(=O)c2ccco2)n(C2CCCCC2)c2nc3ccccc3nc12 | -11 | 4% | -23 | 28µM* | u | 173%
COC(=O)C1=C(C)NC(C)=C(C(=O)OC)C1C(=O)OCC(=O)c1ccc(F)cc1 | 4 | 1% | 14 | 32µM* | 25%[7.66 µM] | 9%[7.66 µM]
Cc1ccc(C)c(N2CCN(CCCNC(=O)c3nnc(Cc4ccc(F)cc4Cl)o3)CC2)c1 | -37 | x | x | 1% | -18% | 0%
Cc1nc2ccn(Cc3ccco3)c(=O)c2cc1C(=O)NCc1ccc(Cl)cc1 | 1 | x | x | 5% | u | -16%
CCc1nc2c(OCCC3CCCCC3)cccn2c1N(C)C(=O)c1ccc(C)cc1 | -18 | -1% | -56* | -5% | u | 2%
CC(=O)N1/C(=C/c2ccc(N(C)C)cc2)C(=O)c2ccccc21 | -12 | -1% | -51* | 10% | 10µM* | u
Cc1cc(N2CCC(C)CC2)n2ncc(-c3ccccc3)c2n1 | 1 | 0% | -8 | 32µM* | u | 39%
O=C(NC(c1ccc(Cl)cc1)c1ccsc1)C1CCN(CCOc2ccc(Cl)cc2)CC1 (centres undefined) | -16 | -5% | -84* | 2% | u | -5%
Cc1oc2c(CN3CCCC3)c(O)ccc2c(=O)c1-c1ccc(Br)cc1 | -6 | 1% | 6 | 14µM* | u | u
O=[N+]([O-])c1ccc(O)c(/C=N/Nc2nn[nH]n2)c1 | -11 | 0% | u | x | 2% | -24%
Cc1nc(Nc2ccncc2)c2oc3ccccc3c2n1 | 0 | -19% | -12 | 14µM* | -12% | u
Cc1cc(C)nc(-n2nc(C)cc2NC(=O)CN2CCCC(C)C2)n1 (centres undefined) | -8 | 25% | -23 | 1% | -1% | -1%
CC(C)CNC(=O)C1C(=O)Nc2ccccc2C(=O)N1C1CCCCC1 (centres undefined) | 5 | x | 10 | -5% | 6% | -2%
CCC[C@@]1(CCc2ccccc2)CC(O)=C([C@H](CC)c2cccc(NS(=O)(=O)c3ccc(C(F)(F)F)cn3)c2)C(=O)O1 | 5 | x | x | x | x | x
COc1ccc(CNC(=O)[C@H](Cc2ccccc2)NC(=O)CC[C@H]2O[C@@H](n3ccc(=O)[nH]c3=O)[C@H](O)[C@@H]2O)cc1 | 8 | -4% | 10 | 0% | 21% | 4%
Cc1ccc(CN2CCN(/N=C/c3cc(Br)ccc3O)CC2)cc1 | -37 | -13% | -87* | 1% | 2% | -8%
CCN1CCN(C(c2cccc(OC)c2)c2c(O)cc(C)n(Cc3ccco3)c2=O)CC1 (centres undefined) | 0 | x | x | -1% | 1% | -4%
CN(C)Cc1cc(C(F)(F)F)ccc1C(O)(c1ccccc1)c1ccccc1 | 0 | -8% | 3 | -2% | 8.9µM* | u
O=C(Nc1cccc(OCC(=O)N2CCOCC2)c1)c1cccc([N+](=O)[O-])c1 | 2 | 2% | 15 | -2% | 15% | -11%
O=C(c1ccccc1F)N1CCN(C2CCC(c3ccccc3)CC2)CC1 (centres undefined) | -4 | -1% | -17 | 1% | -23%[7.66 µM] | -6%[7.66 µM]
COc1ccccc1-c1noc(-c2ccc(NCCc3ccccc3)c([N+](=O)[O-])c2)n1 | 1 | x | x | -1% | 12% | 6%
COC(=O)CSc1nnc2n(-c3ccccc3)c(=O)c3c4c(sc3n12)COC(C(C)C)C4 (centres undefined) | -8 | 9% | x | -2% | -1% | -4%
Cc1ccc(OCCCCN2CCc3ccccc3C2)cc1 | -19 | -2% | -100* | x | u | -16%
Cc1ccc(N=Nc2[nH]c3ccccc3c2O)cc1 | -8 | -2% | 2 | 25µM* | 6% | 8%
Clc1nnc2ccc(-c3ccccc3)nn12 | -2 | 30% | -4 | 25µM* | 50% | 3%
SMILES | D3 ag | GLP1R ag | D3 antag | ClpP mod | GLP1R inv ag | HEK293 tox
O=C(NCC1CCCO1)C1CCCN(S(=O)(=O)c2ccc(Cl)cc2)C1 (centres undefined) | 34* | 1% | 16 | 1% | -12% | 8%
Brc1ccc(/C=N/Nc2ccccc2)cc1 | 2 | 1% | -2 | x | 4.5µM* | 0%
CC1=C(C(=O)OC2CCCCC2)C(c2ccc(C)o2)C2=C(CCCC2=O)N1 (centres undefined) | 1 | 3% | -50* | u | u | 2%
CCCOc1ccc(-c2nc(OC)c3ccccc3n2)cc1 | 0 | 1% | -6 | 32µM* | 0% | 31%
O=C1OCCC1Sc1nnc(-c2ccc(F)cc2)n1Cc1ccccc1 (centres undefined) | 1 | 3% | -8 | 25µM* | 8% | -14%
CCOc1ccc(NC(=O)c2nc(S(=O)(=O)Cc3ccccc3)ncc2Cl)cc1 | x | x | x | 0% | x | x
COCCCn1cnc2c(c1=O)c1nc3ccccc3nc1n2-c1ccc(C)cc1 | 11 | -2% | -11 | -5% | 23% | 71%
Cc1ccc(Cn2c(=O)c3ccccc3n3c(CCC(=O)NCCN4CCOCC4)nnc23)cc1 | -6 | -9% | -17 | -16% | 19% | 9%
O=C(Cc1ccc(Cl)cc1)Nc1cccc(-c2nnc(-c3ccco3)o2)c1 | 17 | 5% | 15 | u | -4% | -21%
Cc1cccc(N2CCN(CC(O)COCc3cccs3)CC2)c1C (centres undefined) | 58* | 2% | -6 | 22µM* | u | -13%
CCOC(=O)C1(CC2CC2)CCN(C(=O)c2cc(C3CC3)nc3ccccc23)CC1 | -2 | 1% | 2 | x | 10µM* | 2%
COc1ccccc1Cc1c(-c2ccco2)nc2c(C)cc(Br)cn12 | -16 | -5% | -92* | -6% | u | u
CCOC(=O)c1c(NC(=O)CSc2ncnc3ccccc23)sc(C)c1C | -13 | 5% | 0 | 1% | 28% | 0%
Cc1nc2ccc(C(=O)N3c4ccccc4N=C(c4ccc(C(F)(F)F)cc4)C3C(=O)NC(C)(C)C)cc2[nH]1 (centres undefined) | -1 | x | -8 | 8% | 12% | 3%
CCCc1nn2c(=O)cc(COC(=O)c3cccs3)nc2s1 | -8 | x | x | -3% | 16% | 5%
O=C1C=CC(=O)N1c1cccc(-c2ccccc2)c1 | -26 | 0% | u | 0% | u | 13µM*
CCCCC1=CC2=C(c3ccco3)C(=O)C(C)(OC(=O)c3ccc(OC)cc3)C(=O)C2=CN1CCCOC(C)C (centres undefined) | -18 | 8% | -83* | 1% | u | -8%
